Laboratory results taken from PubChem BioAssay (NCI).
“And” between values parts separate entries of the source, which are not always exact repeats. Equal entries are not always repeated. Compounds without any hit were thinned out: in the full panel of roughly 79,000, 15% have a hit. The source made the active and inactive calls. Rule as the data show it: active = growth inhibition above about 70%; inactive = the rest.

Tests used:
[1] = NCI Yeast Anticancer Drug Screen. Data for the sgs1 strain (AID 173);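 also: 0% = growth of vehicle-only control cultures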; conditions: S. cerevisiae sgs1 mutant, stronger effect = higher value
In short: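 Screen format: yeast with repair or checkpoint alterations, compound exposure, growth read relative to vehicle.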

[2] = NCI Yeast Anticancer Drug Screen. Data for the mlh1 rad18 strain (AID 175); conditions: S. cerevisiae mlh1 rad18 strain growth inhibition, stronger effect = higher value
In short: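 Vehicle-treated cultures served as the reference for growth inhibition in a yeast strain carrying DNA damage repair alterations exposed to each compound.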

[3] = NCI Yeast Anticancer Drug Screen. Data for the rad18 strain (AID 177); conditions: S. cerevisiae rad18 mutant growth inhibition, stronger effect = higher value
In short: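 Test articles were incubated with altered yeast defective in DNA damage repair. Results are given as inhibition of growth versus vehicle.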

[4] = NCI Yeast Anticancer Drug Screen. Data for the wt1 strain (AID 149);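 also: 0% = growth of vehicle-treated wt1 cultures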; conditions: S. cerevisiae wt1 strain (SPY 50644) growth inhibition, stronger effect = higher value
In short: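 Growth inhibition read against vehicle controls after compound exposure of the wt1 yeast strain.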

[5] = NCI Yeast Anticancer Drug Screen. Data for the rad50EPP+ strain (AID 151);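 also: 0% = growth of vehicle-treated control cultures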; conditions: S. cerevisiae rad50 mutant strain, stronger effect = higher value
In short: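 In this screen, rad50EPP+ yeast were exposed to compounds. Growth inhibition was scored against vehicle-treated controls.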

[6] = NCI Yeast Anticancer Drug Screen. Data for the mgt1 strain (AID 153); conditions: S. cerevisiae mgt1 mutant growth inhibition, stronger effect = higher value
In short: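 mgt1 strain exposed; growth vs vehicle control recorded as inhibition.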

[7] = NCI Yeast Anticancer Drug Screen. Data for the rad50 strain (AID 155);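 also: 0% = growth of vehicle-only cultures of the same strain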; conditions: S. cerevisiae rad50 strain growth inhibition, stronger effect = higher value
In short: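 Readout: growth inhibition relative to vehicle-treated cultures. Compound exposure was carried out in a genetically defined yeast strain deficient in DNA damage repair.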

[8] = NCI Yeast Anticancer Drug Screen. Data for the mec2-1 strain (AID 157); conditions: S. cerevisiae mec2-1 strain, stronger effect = higher value
In short: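 Vehicle-treated cultures served as reference for growth inhibition of compound-exposed mec2-1 yeast.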

[9] = NCI Yeast Anticancer Drug Screen. Data for the rad14 strain (AID 159);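 also: 0% = growth of vehicle-treated control cultures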; conditions: S. cerevisiae rad14 strain growth inhibition, stronger effect = higher value
In short: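 Growth inhibition vs vehicle controls; genetically altered yeast strain (DNA damage repair defect) treated with test compounds.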

[10] = NCI Yeast Anticancer Drug Screen. Data for the sgs1 mgt1 strain (AID 161);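 also: 0% = growth of cultures given vehicle only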; conditions: S. cerevisiae sgs1 mgt1 strain, stronger effect = higher value
In short: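 Read-out: growth inhibition vs vehicle controls. Cells: mutant yeast strain deficient in DNA damage repair.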

[11] = NCI Yeast Anticancer Drug Screen. Data for the cln2 rad14 strain (AID 165);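 also: 0% = growth equal to vehicle treated cultures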; conditions: S. cerevisiae cln2 rad14 strain, stronger effect = higher value
In short: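 Each compound was tested on cln2 rad14 yeast. Inhibition of growth was calculated against vehicle-exposed controls.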

[12] = NCI Yeast Anticancer Drug Screen. Data for the bub3 strain (AID 167); conditions: S. cerevisiae bub3 mutant strain, stronger effect = higher value
In short: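 Readout: yeast growth inhibition, expressed relative to vehicle-only wells. The test organism is a mutant strain from a panel with lesions in DNA repair or checkpoint genes.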

[13] = NCI Yeast Anticancer Drug Screen. Data for the wt2 strain (AID 169);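 also: 0% = growth of vehicle-treated yeast cultures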; conditions: S. cerevisiae wt2 strain growth inhibition, stronger effect = higher value
In short: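 Inhibition of yeast growth was determined after compound treatment, normalised to controls receiving only vehicle.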

[14] = NCI Yeast Anticancer Drug Screen. Data for the mlh1 strain (AID 171);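 also: 0% = growth of vehicle-treated control cultures of the same strain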; conditions: S. cerevisiae mlh1 strain growth inhibition, stronger effect = higher value
In short: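 Vehicle-normalised growth inhibition of a repair- or checkpoint-altered yeast strain following compound treatment.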

[15] = at 5.0 µM (retest, dose inferred, filed as 0.5)
[16] = at 50.0 µM (retest, dose inferred, filed as 5.0)

Measured: growth inhibition

O=C(/C(=C/c1ccccc1)CBr)c1ccccc1
active: [1]; at 11.0 µM 77% | [1]; at 33.0 µM 96% | [1]; at 100.0 µM 99% | [2]; [16] 99% | [2]; at 50.0 µM 74.5% and 90.6% | [3]; at 11.0 µM 81% | [3]; at 33.0 µM 96% | [3]; at 100.0 µM 99%
inactive: [1]; at 1.2 µM 5% | [1]; at 3.7 µM 21% | [2]; [15] 68% | [3]; at 1.2 µM 6% | [3]; at 3.7 µM 22%

Cc1ccccc1C1=C(CC(=O)O)c2ccccc2CC1C (centres undefined)
active: [4]; at 33.0 µM 96% | [4]; at 100.0 µM 96% | [6]; at 33.0 µM 95% | [6]; at 100.0 µM 99% | [7]; at 33.0 µM 97% | [7]; at 50.0 µM 98.9% | [7]; at 100.0 µM 99% | [8]; at 33.0 µM 95% | [8]; at 50.0 µM 99.7% | [8]; at 100.0 µM 99% | [9]; at 33.0 µM 98% | [9]; at 100.0 µM 99% | [10]; at 50.0 µM 99.6% | [11]; at 50.0 µM 99.4% | [12]; at 33.0 µM 93% | [12]; at 50.0 µM 99% | [12]; at 100.0 µM 99% | [13]; at 33.0 µM 97% | [13]; at 100.0 µM 98% | [14]; at 33.0 µM 96% | [14]; at 100.0 µM 99% | [1]; at 33.0 µM 98% | [1]; at 100.0 µM 99% | [2]; at 50.0 µM 99.5% | [3]; at 33.0 µM 96% | [3]; at 100.0 µM 99%
inactive: [4]; at 1.2 µM 4% | [4]; at 3.7 µM 8% | [4]; at 11.0 µM 29% | [5]; at 1.2 µM -1% | [5]; at 3.7 µM 2% | [5]; at 11.0 µM 6% | [5]; at 33.0 µM 10% | [5]; at 100.0 µM 49% | [6]; at 1.2 µM 9% | [6]; at 3.7 µM 11% | [6]; at 11.0 µM 22% | [7]; at 1.2 µM 6% | [7]; at 3.7 µM 10% | [7]; [15] 6% | [7]; at 11.0 µM 45% | [7]; [16] 10% | [8]; at 1.2 µM 9% | [8]; at 3.7 µM 20% | [8]; [15] 10% | [8]; at 11.0 µM 49% | [8]; [16] 6% | [9]; at 1.2 µM 6% | [9]; at 3.7 µM 11% | [9]; at 11.0 µM 29% | [10]; [15] 2% | [10]; [16] 20% | [11]; [15] -13% | [11]; [16] 28% | [12]; at 1.2 µM 11% | [12]; at 3.7 µM 9% | [12]; [15] -4% | [12]; at 11.0 µM 26% | [12]; [16] 1% | [13]; at 1.2 µM 5% | [13]; at 3.7 µM 7% | [13]; at 11.0 µM 37% | [14]; at 1.2 µM 6% | [14]; at 3.7 µM 12% | [14]; at 11.0 µM 32% | [1]; at 1.2 µM 5% | [1]; at 3.7 µM 10% | [1]; at 11.0 µM 40% | [2]; [15] 14% | [2]; [16] 50% | [3]; at 1.2 µM 4% | [3]; at 3.7 µM 10% | [3]; at 11.0 µM 38%

c1ccc(N/N=C2\CC(c3ccccc3)Oc3ccccc32)cc1 (centres undefined)
inactive: [4]; at 1.2 µM -1% | [4]; at 3.7 µM 0% | [4]; at 11.0 µM -3% | [4]; at 33.0 µM -2% | [4]; at 100.0 µM -2% | [5]; at 1.2 µM 19% | [5]; at 3.7 µM 33% | [5]; at 11.0 µM 47% | [5]; at 33.0 µM 64% | [5]; at 100.0 µM 50% | [6]; at 1.2 µM -3% | [6]; at 3.7 µM -1% | [6]; at 11.0 µM 6% | [6]; at 33.0 µM 11% | [6]; at 100.0 µM 22% | [7]; at 1.2 µM 4% | [7]; at 3.7 µM 11% | [7]; [15] 5% | [7]; at 11.0 µM 1% | [7]; at 33.0 µM 32% | [7]; [16] 8% | [7]; at 100.0 µM 28% | [8]; at 1.2 µM 1% | [8]; at 3.7 µM 4% | [8]; [15] -2% | [8]; at 11.0 µM 9% | [8]; at 33.0 µM 14% | [8]; [16] 23% | [8]; at 50.0 µM 31.4% | [8]; at 100.0 µM 13% | [9]; at 1.2 µM 0% | [9]; at 3.7 µM 4% | [9]; at 11.0 µM 10% | [9]; at 33.0 µM 52% | [10]; [15] -5% | [10]; [16] 26% | [11]; [15] -5% | [11]; [16] 4% | [11]; at 50.0 µM 30.6% | [12]; at 1.2 µM 1% | [12]; at 3.7 µM 4% | [12]; [15] -24% | [12]; at 11.0 µM 15% | [12]; at 33.0 µM 39% | [12]; [16] 27% | [12]; at 50.0 µM 53% | [12]; at 100.0 µM 39% | [13]; at 1.2 µM 0% | [13]; at 3.7 µM -4% | [13]; at 11.0 µM 5% | [13]; at 33.0 µM 21% | [13]; at 100.0 µM 29% | [14]; at 1.2 µM 1% | [14]; at 3.7 µM 0% | [14]; at 11.0 µM 4% | [14]; at 33.0 µM 6% | [14]; at 100.0 µM 3% | [2]; [15] -26% | [2]; [16] 50% | [3]; at 1.2 µM 6% | [3]; at 3.7 µM 14% | [3]; at 11.0 µM 20% | [3]; at 33.0 µM 33% | [3]; at 100.0 µM 49%
active: [7]; at 50.0 µM 71.2% | [9]; at 100.0 µM 72% | [10]; at 50.0 µM 74% | [2]; at 50.0 µM 72.5%
